Source: PubChem BioAssay (National Center for Advancing Translational Sciences (NCATS))
A selection: hits, their analogues and other compounds. The true share with any hit is near 10%.
IMPase cell inh = cell-permeable inhibitors of inositol monophosphatase (IMPase). P97697. CHO-M1 cells, IP1 accumulation, HTRF TR-FRET ratio. inhibition (IP1 accumulation), % at 46.1 µM. 120,000 tested, under 10 active. AID 901; active means well fitted curve in the direction sought with a large enough effect in the signal ratio, not every such curve was filed as active; inconclusive means small, poorly fitted or top-dose-only effect, or a change in a side signal; inactive means no such curve, though single readings can be large or run the other way; the % refers to the signal ratio;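 further: cells stimulated with carbachol in lithium chloride buffer; plate controls were DMSO basal wells for no effect and reference inhibitor wells for full effect; higher means more IMPase inhibition seen as more IP1 and lower FRET ratio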
Target sequence (P97697 whole entry, looked up): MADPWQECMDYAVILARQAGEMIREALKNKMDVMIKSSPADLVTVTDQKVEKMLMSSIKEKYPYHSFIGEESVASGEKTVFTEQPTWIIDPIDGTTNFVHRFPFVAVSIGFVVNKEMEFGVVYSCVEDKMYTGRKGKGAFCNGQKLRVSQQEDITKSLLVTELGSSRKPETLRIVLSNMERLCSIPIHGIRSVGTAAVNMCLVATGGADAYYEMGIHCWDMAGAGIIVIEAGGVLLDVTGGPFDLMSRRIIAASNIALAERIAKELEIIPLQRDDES
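Cellular IMPase inhibition is scored as a rise in cytosolic IP1, detected by competitive TR-FRET between d2-labelled IP1 and a europium anti-IP1 antibody. M1-expressing CHO cells were stimulated with carbachol for 30 min at 37C, with lithium (50 mM LiCl) present in the buffer.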
Lamin A splicing = modulators of lamin A splicing; HeLa LMNA splicing GFP/RFP minigene ratio, 48 h; Potency, µM (doses to about 46.1 µM), for inactives: top-dose ratio change, negative = inhibition, hits mostly inhibitors; hit rate 0.01% among 200,000; AID 1487; active means well fitted inhibition curve with a large enough effect in the signal ratio, with a control signal flat, not every such curve was filed as active; inconclusive means small, poorly fitted or top-dose-only effect, or effect the other way, or a change in a side signal; the % refers to the signal ratio; further: potency means the concentration at half of the fitted maximal effect
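S3 HeLa stable clones carrying a lamin A-EGFP splicing minigene plus DsRed2 were seeded at 600 cells/well in Opti-MEM with 2% FBS, pin-dosed and incubated 48 h at 37°C. Acumen cytometry (488 nm) gave the GFP/RFP total-intensity ratio.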
ALDH1A1 block = blocks purified human ALDH1A1 activity. P00352. Purified ALDH1A1, NADH fluorescence, propionaldehyde substrate. Potency, µM (top dose mostly 75.3 µM), without a hit: at the top dose activity, negative = inhibition, hits mostly inhibitors. hit rate 7.3% among 220,000. AID 1030;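 further: potency means the concentration at half of the fitted maximal effect; plate controls were no enzyme wells and a reference inhibitor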
Luc counter = counter-screen: inhibitors of Kinase-Glo firefly luciferase; Potency, µM (series often up to 38.3 µM), for the others: at the top dose activity change, negative = inhibition, hits mostly inhibitors; Q27757; Kinase-Glo luciferase, ATP luminescence, 8 min; hit rate 0.28% among 200,000; active means well fitted inhibition curve with a large enough effect; inconclusive means small, poorly fitted or top-dose-only effect; further: potency means the concentration at half of the fitted maximal effect; nearly all actives have a fitted effect of over 60% in size
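Inhibition of Kinase-Glo luciferase light generation was assessed at 10 uM ATP in pH 7.2 imidazole buffer, with luminescence measured after eight minutes at ambient temperature.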
PNC assembly inh = inhibitors of perinucleolar compartment assembly | hit rate 3.1% among 140,000 | activity change (PNC), negative = inhibition, % at 10 µM | PC3M PTB-GFP, PNC prevalence imaging, 16 h; active compounds read low;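 active means readout at or below -70, meaning at least 70% loss of cells showing the perinucleolar compartment, a nuclear body marking cancer cells; inconclusive means readout between -30 and a set limit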;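 further: plate controls were DMSO wells for no effect and camptothecin positive control wells for full effect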
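PC3M cells stably expressing PTB-GFP, 750–1000 cells/well, treated 16 h at 37 °C with compound (23 nl of library stock), in duplicate. After paraformaldehyde fixation and Hoechst stain, imaged at 20x; PNC prevalence scored by image analysis.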
HPGD block = blocks human HPGD enzyme activity; purified HPGD, NADH fluorescence kinetic, PGE2 substrate; Potency, µM, for the others: at the top dose activity change, negative = inhibition, usual class: inhibitors; AID 894; hit rate 4.3% among 150,000; further: potency means the concentration at half of the fitted maximal effect
Target sequence (P15428 whole entry, looked up): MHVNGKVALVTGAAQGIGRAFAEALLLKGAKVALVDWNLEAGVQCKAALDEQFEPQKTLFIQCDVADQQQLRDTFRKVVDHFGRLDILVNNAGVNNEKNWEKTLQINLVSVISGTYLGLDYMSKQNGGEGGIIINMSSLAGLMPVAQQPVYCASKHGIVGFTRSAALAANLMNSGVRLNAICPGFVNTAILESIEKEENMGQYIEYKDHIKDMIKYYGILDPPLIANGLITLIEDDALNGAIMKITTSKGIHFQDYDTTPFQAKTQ
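20 nM HPGD preincubated 15 min at room temperature with compound in 50 mM Tris-HCl pH 8, 0.01% Tween 20. Started with 1 mM NAD+ and 30 uM prostaglandin E2; NADH fluorescence (360/450 nm) read 5 times over 30-s intervals, last minus first.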
An asterisk follows results filed as active; [ ] = remark or other dose. Unless noted, the call rests on the fitted dose curve; in most records, active means well fitted inhibition curve with a large enough effect (not every such curve was filed as active); inconclusive means small, poorly fitted or top-dose-only effect, or another doubt; inactive means no such curve, though single readings can be large or run the other way. Unless noted, on the % scale 0 is the no-effect control and ±100 the full control effect.

For COc1ccc(COc2ccc(C3C(S(=O)(=O)c4ccccc4)CON3C)cc2OC)cc1 (stereo not given) the results were Lamin A splicing inconclusive, ALDH1A1 block 8.9µM* and Luc counter 1%.
For CCOC(=O)c1[nH]nc2c1C(=O)N(Cc1ccccc1)C2=O the results were IMPase cell inh 8, Lamin A splicing inconclusive, ALDH1A1 block inconclusive, Luc counter -3%, PNC assembly inh -26 and HPGD block 8.9µM*.
O=C(NCCc1ccccc1)c1cc2sccc2n1Cc1ccccc1 was read as IMPase cell inh inconclusive, Lamin A splicing 11%, ALDH1A1 block inconclusive, Luc counter 0%, PNC assembly inh -4 and HPGD block 16µM*.
`COc1ccc(C2=NNC(c3cccs3)=Nc3ccc(OC)cc32)cc1` gave IMPase cell inh 7, Lamin A splicing -2%, ALDH1A1 block -8%, Luc counter 0%, PNC assembly inh inconclusive and HPGD block -6%.
Screening CN(Cc1cnn(C)c1)C(=O)c1sc2cccc(Cl)c2c1Cl returned IMPase cell inh -12, Lamin A splicing inconclusive, ALDH1A1 block inconclusive, Luc counter -3%, PNC assembly inh 10 and HPGD block 28µM*.
Screening O=C1CNC(=O)/C1=C/c1ccc(O)cc1 returned IMPase cell inh 0, Lamin A splicing 4%, ALDH1A1 block 32µM*, Luc counter -23%, PNC assembly inh 121 and HPGD block inconclusive.
`CCCn1c(SCC(=O)Nc2ccccc2CC)nnc1C(C)C` gave IMPase cell inh 9, Lamin A splicing -10%, ALDH1A1 block -9%, Luc counter 0%, PNC assembly inh inconclusive and HPGD block -1%.
`CCN(CC)C(=O)COc1ccc(CC(=O)O)cc1OC` gave IMPase cell inh -4, Lamin A splicing 2%, ALDH1A1 block -1%, Luc counter -1%, PNC assembly inh -1 and HPGD block -3%.
COCCN=C1NN=C(c2cc(C)n(CC3CCCO3)c2C)CS1 (stereo not given) was read as Lamin A splicing -12%[46 µM], ALDH1A1 block inconclusive and Luc counter -6%.
`Cc1ccc(CNC(=O)c2cnc3c(-c4ccccc4)c(C)nn3c2C)o1` gave Lamin A splicing 2%[46 µM].
For CC(=O)O[C@H]1CC[C@@]2(C)[C@@H](CC[C@H]3[C@H]2CC(=O)[C@@]2(C)[C@@H]3C[C@H]3CC(C)=CC(=O)[C@H]32)C1 the results were ALDH1A1 block inconclusive, Luc counter -4%[7.66 µM] and HPGD block -1%.
Screening N#Cc1c(Nc2ccc(F)cc2)sc(C(=O)c2ccc(F)cc2)c1N returned IMPase cell inh 7, Lamin A splicing 6%, ALDH1A1 block 22µM*, Luc counter -4%, PNC assembly inh 2 and HPGD block inconclusive.
`O=C(O)c1ccc(CSc2nnc(COc3ccc(Cl)cc3Cl)o2)cc1` gave IMPase cell inh 6, Lamin A splicing 11%, ALDH1A1 block inconclusive, Luc counter 1%, PNC assembly inh 46 and HPGD block 5µM*.
Screening CC/C=C\CC[C@H](O)C1=CCCCC1=O returned ALDH1A1 block 10%[13.5 µM].
Screening Cc1ccc(-c2nn(-c3ccccc3)cc2/C=C(\C#N)c2cccc(C#N)c2)o1 returned IMPase cell inh 12, Lamin A splicing 16%, ALDH1A1 block 22µM*, Luc counter 4%, PNC assembly inh 56 and HPGD block -9%.
Cc1ccc(-n2c(=O)c3c(c4cc(C)ccc4n3C)n(Cc3ccc(F)cc3)c2=O)cc1 was read as Lamin A splicing 2%[46 µM].
`CCCOc1ccc(N2C(=O)CC(NCCc3ccc(S(N)(=O)=O)cc3)C2=O)cc1` (stereo not given) gave IMPase cell inh 12, Lamin A splicing 14%, ALDH1A1 block 7.9µM*, Luc counter 1%, PNC assembly inh -1 and HPGD block -6%.
Screening O=C(CSc1ccc2c(c1)OCCO2)NC(=O)NC1CCCC1 returned IMPase cell inh 7, Lamin A splicing inconclusive, ALDH1A1 block -17%, Luc counter 4%, PNC assembly inh -117* and HPGD block -12%.
Screening O=C(OCc1cc(=O)n2c3c(sc2n1)CCCC3)c1cccc(NC(=O)c2ccccc2F)c1 returned Lamin A splicing -7%[46 µM].
Oc1ccc(/C=N/NC2=NCCCCC2)cc1 was read as IMPase cell inh 7, Lamin A splicing 6%, ALDH1A1 block 18µM*, Luc counter 8%, PNC assembly inh 19 and HPGD block inconclusive.
For CCCCc1noc2c1/C(=N\O)CC(c1ccccc1)C2 (stereo not given) the results were IMPase cell inh 7, Lamin A splicing -14%, ALDH1A1 block -1%, Luc counter 1%, PNC assembly inh -3 and HPGD block -21%.
CCN(CC)c1ccc(NC(=O)c2cc(OC)cc(OC)c2)c(C)c1 was read as IMPase cell inh 19, Lamin A splicing inconclusive, ALDH1A1 block -2%, Luc counter -1%, PNC assembly inh -89* and HPGD block -7%.
Screening O=[N+]([O-])c1ccc(S(=O)(=O)Cc2ccccc2)c2nonc12 returned ALDH1A1 block 1.8µM*, Luc counter -6%[7.66 µM] and HPGD block 3.2µM*.
Screening Cn1c(N)c(C(=O)COC(=O)c2cccs2)c(=O)n(C)c1=O returned IMPase cell inh 2, Lamin A splicing 7%, ALDH1A1 block 14µM*, Luc counter 0%, PNC assembly inh 26 and HPGD block -11%.
For Cc1ccc(S(=O)(=O)Nc2cc(Cl)c(O)cc2C)cc1 the results were IMPase cell inh -4, Lamin A splicing inconclusive, ALDH1A1 block inconclusive, Luc counter -4%, PNC assembly inh 20 and HPGD block 0%.
`Cc1cc(NCc2ccncc2)ccc1Br` gave ALDH1A1 block 22µM* and Luc counter 1%.
Screening O=S(=O)(Nc1ccc(C(F)(F)F)cc1)c1ccc2c(c1)OCCO2 returned IMPase cell inh -6.
For CCOC(=O)CSC1=C(C#N)C(c2ccc(C)o2)CC(=O)N1 (stereo not given) the results were IMPase cell inh -13, Lamin A splicing inconclusive, ALDH1A1 block -14%, Luc counter -1%, PNC assembly inh -85* and HPGD block -9%.
`CCC(Oc1ccccc1-c1nnc(-c2ccccc2)o1)C(=O)Nc1ccc(C(C)=O)cc1` (stereo not given) gave Lamin A splicing 6%[46 µM].
`Cc1onc(-c2ccccc2)c1C(=O)Nc1sc2c(c1C#N)CCC2` gave IMPase cell inh -10, Lamin A splicing inconclusive, ALDH1A1 block inconclusive, Luc counter -1%, PNC assembly inh 25 and HPGD block inconclusive.
Screening CCOC(=O)c1cc(-c2ccccc2)n(-c2cccc(C(=O)NC(C)CC)c2)c1C (stereo not given) returned Lamin A splicing 7%[46 µM].
Screening CC(C)c1ccc(/C=N/NC(=O)c2nnn(-c3nonc3N)c2CSC2=NCCS2)cc1 returned Lamin A splicing inconclusive, ALDH1A1 block 20µM*, Luc counter 1%, PNC assembly inh 28 and HPGD block -21%.
